The text below walks through data of PubChem BioAssay AID493201 (National Center for Advancing Translational Sciences (NCATS), 2011).

Records with an inconclusive call do not appear. Entries that show only a call come without a potency. The source made the active and inactive calls. The call rests on the fitted dose curve; in most records, active means well fitted activation curve with a large enough effect; inconclusive means small, poorly fitted or top-dose-only effect; inactive means no such curve, though single readings can be large or run the other way.
Potency means the concentration at half of the fitted maximal effect.

The experiment in a line: qHTS Assay for Identifying a Potential Treatment of Ataxia-Telangiectasia: Secondary assay (no NCS) hit validation.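 Further: phosphorylated KAP1 signal as a proxy for ATM-like kinase activity.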 The conditions noted are these: A-T patient fibroblasts, AlphaLISA, no DNA damage added, 90 min; series mostly up to 76.9 µM. The method, boiled down: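 Without NCS-induced DNA breaks, ATM-like activity scored as phospho-KAP1 AlphaLISA signal (pKAP1/total KAP1 bead pair) in ATM-null F2112 fibroblasts; compound series up to 76.7 uM final, 37C incubation, lysates read on AlphaScreen protocol.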
(In qHTS, concentration-response curves come from the screen itself.)
For `COc1ccc(C(=O)CSc2nc3ncccc3[nH]2)cc1OC`, the Potency entry is “inactive”.

As to `CC(C)c1ccc(-c2cc(C(=O)N3CCOCC3)c3cc(Br)ccc3n2)cc1`, the Potency entry was “inactive”. For `Cc1cc2c(c(=O)o1)C(CCC1CCCCC1)C(C#N)=C(N)O2` (stereo not drawn) the value was “inactive”.

Consider `CCOC(=O)N1CCC(NC(=O)C2CCN(S(=O)(=O)c3cccc4cccnc34)CC2)CC1`, for which the Potency result was “inactive”.

With `NC(=O)c1cc2ccccc2o/c1=N/NC(=O)c1cccc(F)c1`, the Potency result was “inactive”. For `Cc1nn(C)c(Cl)c1CN1CCN(C2CCCC2)C(CCO)C1` (stereo not drawn) the value was “inactive”; for `COc1ccc(C2(C)CC(C)(C)Nc3ccccc32)cc1` (stereo not drawn), “inactive”; for `CCOc1cccc(/C=C/c2ccc3cccc(O)c3n2)c1OC`, “inactive”. Regarding `C/C(CCC1CC(C)OC1=O)=N\NC(N)=S` (stereo not drawn), the Potency entry was “inactive”.

Take `CCOC(=O)C1CCN(C(=O)c2cc3cc(Cl)ccc3[nH]2)CC1`: the Potency result was “inactive”. For the compound `Cc1ccc(NC(=O)CSc2nnc([C@H](C)NC(=O)OC(C)(C)C)o2)c(C)c1`, the Potency result was “inactive”. For `COc1cccc(C2C(C(N)=O)=C(C)Nc3nc(CCCO)nn32)c1` (stereo not drawn), the Potency entry was “inactive”. For `O=c1c2cc(Br)ccc2nc(-c2ccccc2)n1O` the value was “inactive”; for `O=C(CCC(=O)c1ccc(F)cc1)Nc1cccc(Br)c1`, “inactive”; for `O=C(O)CCCN1C(=O)/C(=C/C=C/c2ccco2)SC1=S`, “inactive”. Turning to `COc1ccc(C(=O)/C=C/C(=O)N(CC(=O)NC2CCCCC2)Cc2ccccc2)c(O)c1`, the Potency entry was “inactive”. Then `COC(=O)c1ccc2[nH]c3cccc(/C(=C/c4ccccc4)c4ccccc4)c3c2c1`, with “inactive”; and `O=C(NC(=O)c1c(F)cccc1F)Nc1ccccc1SC(F)F`, with “inactive”. Take `COc1ccc2nc(NCCCNC(=O)c3cc(OC)c(OC)c(OC)c3)c(C#N)cc2c1`: the Potency entry is “inactive”. Then `CC1CC(C)CN(S(=O)(=O)c2ccc(C(=O)NCCCn3ccnc3)cc2)C1` (stereo not drawn), with “inactive”; and `O=C1/C(=C/c2ccc(N3CCOCC3)o2)SC(=Nc2ccccc2)N1CCc1c[nH]c2ccccc12`, with “inactive”.

On to `CC(=O)NNC(=O)CN1C(=O)/C(=C/c2ccccc2)SC1=S`, for which the Potency entry is “inactive”. Then `O=C(c1ccc(F)cc1)c1ccc(N2CCCCC2)cc1`, with “inactive”; and `Cc1nn(-c2ccccc2)c2nc(C(Cl)(Cl)Cl)[nH]c(=O)c12`, with “inactive”; and `CNC(=O)Cc1csc2ccc(C)cc12`, with “inactive”. For `CCc1nnc2n1N=C(c1cccc([N+](=O)[O-])c1)CS2` the value was 51.9 µM (active); for `COc1ccccc1-n1c(SCC(N)=O)nc2sc3c(c2c1=O)CCC3`, “inactive”; for `COc1ccc(NCc2cc(=O)oc3cc(NC(C)=O)ccc23)cc1`, “inactive”. Then `CCN1CCN(CC(=O)Nc2ccc(C(C)=O)cc2)CC1`, with 26 µM (active); and `COC(=O)Cc1ccc(NC(=S)NCCSc2ccc(Cl)cc2)cc1`, with “inactive”. `CCOc1cccc(-c2nnc(SCC(=O)Nc3cc(C)ccc3OC)n2N)c1`: the Potency entry was “inactive”. For `CNC(=S)N(CCc1c(C)[nH]c2ccc(Cl)cc12)Cc1cccnc1` the value was “inactive”; for `CN1C[C@@H]2C(c3ccccc3)C3(c4ccccc4)CC2(C3)[C@H]1c1ccccc1` (stereo partly drawn), 20.7 µM (active).
